# According to the supplement of paper PMC6089552:
# Screen size: about 3,200 compounds; about 300 (9.4%) showed activity. The sample holds actives, similar compounds and a random draw of the others, so the mix is not that of the screen. Unmarked numbers belong to inactive results.
# System: A673/TR/shEF
# Assay: cell viability (LOESS-normalised, relative to median of negative controls) (log2 ratio); higher = more viable cells (less compound effect), active = hit call of the paper (over 3 MAD below the median)
# Details: treatment time: 72 h
# Procedure, shortened: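 For three days, A673/TR/shEF Ewing sarcoma cells in 384-well plates (1,500 per well) were treated with library compounds at two or more concentrations or with DMSO controls, after doxycycline had been added or withheld 24 h beforehand to induce EWS-FLI1 shRNA knockdown. Viability was read by CellTiter-Glo luminescence on an Envision reader. The data were LOESS-corrected per plate, divided by the median of negative controls and log2-transformed.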
# [1] = 0.25 µM, library screen: screen2, EWS-FLI1 expression: high (no doxycycline)
# [2] = 0.25 µM, library screen: screen2, EWS-FLI1 expression: low (doxycycline-induced shRNA knockdown)
# [3] = 2.5 µM, library screen: screen2, EWS-FLI1 expression: high (no doxycycline)
# [4] = 2.5 µM, library screen: screen2, EWS-FLI1 expression: low (doxycycline-induced shRNA knockdown)
# [5] = 0.25 µM, library screen: screen1, EWS-FLI1 expression: high (no doxycycline)
# [6] = 0.25 µM, library screen: screen1, EWS-FLI1 expression: low (doxycycline-induced shRNA knockdown)
# [7] = 2.5 µM, library screen: screen1, EWS-FLI1 expression: high (no doxycycline)
# [8] = 2.5 µM, library screen: screen1, EWS-FLI1 expression: low (doxycycline-induced shRNA knockdown)
smiles,measurement,setting,value
N[C@@]1(C(=O)O)CC[C@@H](C(=O)O)C1,cell viability (log2),[1],0.102
same,cell viability (log2),[2],0.109
same,cell viability (log2),[3],0.101
same,cell viability (log2),[4],0.133
S=C(NC1CCCCC1)N1CCC(c2cnc[nH]2)CC1,cell viability (log2),[1],0.127
same,cell viability (log2),[2],0.0827
same,cell viability (log2),[3],0.121
same,cell viability (log2),[4],0.058
CCC(C)c1cnc(CC(C)C)c(=O)n1O (stereo not drawn),cell viability (log2),[5],0.088
same,cell viability (log2),[6],0.0724
same,cell viability (log2),[7],0.0675
same,cell viability (log2),[8],0.0404
CCOC(=O)c1cncn1C(C)c1ccccc1 (stereo not drawn),cell viability (log2),"0.103 µM, library screen: screen3, EWS-FLI1 expression: high (no doxycycline)",0.148
same,cell viability (log2),"0.103 µM, library screen: screen3, EWS-FLI1 expression: low (doxycycline-induced shRNA knockdown)",0.103
same,cell viability (log2),"0.308 µM, library screen: screen3, EWS-FLI1 expression: high (no doxycycline)",0.128
same,cell viability (log2),"0.308 µM, library screen: screen3, EWS-FLI1 expression: low (doxycycline-induced shRNA knockdown)",0.0765
same,cell viability (log2),"0.926 µM, library screen: screen3, EWS-FLI1 expression: high (no doxycycline)",0.0647
same,cell viability (log2),"0.926 µM, library screen: screen3, EWS-FLI1 expression: low (doxycycline-induced shRNA knockdown)",0.0966
same,cell viability (log2),"2.8 µM, library screen: screen3, EWS-FLI1 expression: high (no doxycycline)",0.203
same,cell viability (log2),"2.8 µM, library screen: screen3, EWS-FLI1 expression: low (doxycycline-induced shRNA knockdown)",0.0919
same,cell viability (log2),"8.3 µM, library screen: screen3, EWS-FLI1 expression: high (no doxycycline)",0.131
same,cell viability (log2),"8.3 µM, library screen: screen3, EWS-FLI1 expression: low (doxycycline-induced shRNA knockdown)",0.046
same,cell viability (log2),"25 µM, library screen: screen3, EWS-FLI1 expression: high (no doxycycline)",0.154
same,cell viability (log2),"25 µM, library screen: screen3, EWS-FLI1 expression: low (doxycycline-induced shRNA knockdown)",0.157
N#C/C(=C\c1cccc(O)c1)C(=O)O,cell viability (log2),[5],0.0765
same,cell viability (log2),[6],0.115
same,cell viability (log2),[7],0.0856
same,cell viability (log2),[8],0.0942
CC[C@H]1CN2CCc3cc(OC)c(OC)cc3[C@@H]2C[C@@H]1C[C@H]1NCCc2cc(OC)c(OC)cc21,cell viability (log2),"0.025 µM, library screen: screen2, EWS-FLI1 expression: high (no doxycycline)",0.187
same,cell viability (log2),"0.025 µM, library screen: screen2, EWS-FLI1 expression: low (doxycycline-induced shRNA knockdown)",0.0478
same,cell viability (log2),[5],0.11
same,cell viability (log2),[6],0.116
same,cell viability (log2),[1],-0.895 (active)
same,cell viability (log2),[2],-0.442 (active)
same,cell viability (log2),[7],-1.08 (active)
same,cell viability (log2),[8],-0.152 (active)
same,cell viability (log2),[3],-2.19 (active)
same,cell viability (log2),[4],-1.21 (active)
same,cell viability (log2),"25 µM, library screen: screen2, EWS-FLI1 expression: high (no doxycycline)",-2.91 (active)
same,cell viability (log2),"25 µM, library screen: screen2, EWS-FLI1 expression: low (doxycycline-induced shRNA knockdown)",-1.84 (active)
COc1cc2c(cc1OC)C(C)NCC2 (stereo not drawn),cell viability (log2),[5],0.121
same,cell viability (log2),[6],0.123
same,cell viability (log2),[7],0.193
same,cell viability (log2),[8],0.143
COc1cc2c(cc1O)CCNC2C (stereo not drawn),cell viability (log2),[5],-0.0405
same,cell viability (log2),[6],-0.0233
same,cell viability (log2),[7],0.0226
same,cell viability (log2),[8],0.0664
Clc1ccc(Cl)cc1,cell viability (log2),[5],0.0995
same,cell viability (log2),[6],0.0885
same,cell viability (log2),[7],0.0618
same,cell viability (log2),[8],0.0905
COC1C(O)C(O[C@H]2CC[C@]3(C=O)C4C(CC[C@]3(O)C2)[C@@]2(O)CC[C@H](C3=CC(=O)OC3)[C@@]2(C)C[C@H]4OC(C)=O)OC(C)C1OC(C)=O (stereo partly drawn),cell viability (log2),[5],0.109
same,cell viability (log2),[6],0.146
same,cell viability (log2),[7],0.0847
same,cell viability (log2),[8],0.082
COc1ccc(C[C@H]2NC[C@H](O)[C@H]2OC(C)=O)cc1,cell viability (log2),[5],-0.49 (active)
same,cell viability (log2),[6],-0.228 (active)
same,cell viability (log2),[7],-2.24 (active)
same,cell viability (log2),[8],-1.04 (active)
CNc1ccc2oc(C[C@@H]3OC4(CC[C@@H]3C)O[C@H](C(C)C(=O)c3ccc[nH]3)[C@H](C)C[C@H]4C)nc2c1C(=O)O (stereo partly drawn),cell viability (log2),[5],0.111
same,cell viability (log2),[6],0.0323
same,cell viability (log2),[1],-0.082 (active)
same,cell viability (log2),[2],0.0959
same,cell viability (log2),[7],-0.0263
same,cell viability (log2),[8],-1.11
same,cell viability (log2),[3],-0.175 (active)
same,cell viability (log2),[4],0.1
COc1cc2c(cc1OC)[C@@]13CCN4CC5=CCO[C@H]6CC(=O)N2[C@H]1[C@H]6[C@H]5C[C@H]43,cell viability (log2),[5],0.0057
same,cell viability (log2),[6],0.0368
same,cell viability (log2),[7],0.098
same,cell viability (log2),[8],-0.0757
O.O=C1OC2(c3cc(Br)c([O-])cc3Oc3c2cc(Br)c([O-])[c]3[Hg])c2ccccc21.[Na+].[Na+] (stereo not drawn),cell viability (log2),[5],0.113
same,cell viability (log2),[6],0.0666
same,cell viability (log2),[7],0.139
same,cell viability (log2),[8],0.132
COc1cc(OC)c2c(c1)OC(c1ccc(OC)c(OC)c1)C(O)C2 (stereo not drawn),cell viability (log2),[5],0.123
same,cell viability (log2),[6],0.00653
same,cell viability (log2),[7],0.0915
same,cell viability (log2),[8],0.0594
CCCCCCCCCCCCCCCC[n+]1ccccc1,cell viability (log2),[5],0.0178
same,cell viability (log2),[6],-0.00413
same,cell viability (log2),[7],-1.66 (active)
same,cell viability (log2),[8],-2.21 (active)
CC1C2Cc3ccc(O)cc3C1(C)CCN2CC1CC1 (stereo not drawn),cell viability (log2),[1],0.105
same,cell viability (log2),[2],0.104
same,cell viability (log2),[3],0.153
same,cell viability (log2),[4],0.0285
CC[C@@H](C)C(=O)O[C@H]1[C@H](O)[C@H]2[C@@H](CN3C[C@@H](C)CC[C@H]3[C@@]2(C)O)[C@@H]2C[C@]34O[C@]5(O)[C@@H](OC(=O)[C@@](C)(O)CC)CC[C@@]3(C)[C@@H]5[C@@H](OC(C)=O)[C@@H](OC(C)=O)[C@H]4[C@@]21O,cell viability (log2),[5],-0.0817
same,cell viability (log2),[6],-0.0114
same,cell viability (log2),[7],0.16
same,cell viability (log2),[8],-0.013
C[C@@H]1CC[C@H]2[C@@H](C)C(=O)O[C@@H]3OC4(C)CC[C@@H]1[C@]32OO4,cell viability (log2),[5],0.0266
same,cell viability (log2),[6],0.0821
same,cell viability (log2),[7],0.0419
same,cell viability (log2),[8],-0.14
C/C=C(/C)C(=O)O[C@H]1CC[C@@]2(C)[C@@H]3CC[C@H]4[C@]5(O)C[C@H](O)[C@@]6(O)[C@@H](CN7C[C@@H](C)CC[C@H]7[C@@]6(C)O)[C@]5(O)C[C@@]42O[C@]13O,cell viability (log2),[5],0.0954
same,cell viability (log2),[6],0.0385
same,cell viability (log2),[7],0.186
same,cell viability (log2),[8],-0.0784
C=CCN1CCc2cccc3c2[C@H]1Cc1ccc(O)c(O)c1-3,cell viability (log2),[1],0.199
same,cell viability (log2),[2],0.00481
same,cell viability (log2),[3],0.133
same,cell viability (log2),[4],0.0436
C=CCC1(C(C)CCC)C(=O)NC(=S)NC1=O (stereo not drawn),cell viability (log2),[5],0.103
same,cell viability (log2),[6],0.0758
same,cell viability (log2),[7],0.146
same,cell viability (log2),[8],0.0138
